mHTT-CaM PPI inh: disrupts binding of mutant huntingtin to calmodulin | AlphaScreen His-mHTT/GST-CaM binding, luminescence | inhibition, % at 15 µM | hit rate 3.6% among 190,000 | AID 1671202
Pf apPOL inh: Pf-apPOL DNA polymerase inhibition; AID 1794808; inhibition, % at 10 µM; hit rate 0.25% among 210,000; Recombinant Pf-apPOL, molecular beacon fluorescence, 1.5 h
A number is an active result. In the library only some 3.6% were active in any assay of this set; here they are far more common. No stated cut-off is given here; in the data, active means inhibition above about 50%; inactive means the rest.

For O=C1NN(c2ccc(Cl)c(Cl)c2)C(=O)/C1=C/c1ccc(O)c(O)c1 the results were mHTT-CaM PPI inh 73 and Pf apPOL inh inactive.
Screening Oc1ccc(F)cc1C1=NNC(c2ccc3c(c2)OCCO3)C1 (centres undefined) returned mHTT-CaM PPI inh inactive and Pf apPOL inh inactive.
O=C(Oc1ccc2c(c1)OC(=CC1=Cc3ccccc3OC1)C2=O)c1ccco1 was read as mHTT-CaM PPI inh inactive and Pf apPOL inh inactive.
For Cc1cccc(N2COc3ccc(Br)cc3C2)c1 the results were mHTT-CaM PPI inh 99 and Pf apPOL inh inactive.
O=C(c1ccccc1Cl)N1CCC(COCc2ccccc2)CC1 was read as mHTT-CaM PPI inh inactive and Pf apPOL inh inactive.
For CC1CCN(C(=O)C2c3ccccc3CCN2CC(=O)Nc2ccc(Cl)cc2F)CC1 (centres undefined) the results were mHTT-CaM PPI inh 68 and Pf apPOL inh inactive.
For Cc1ccc(C(=O)N2CCN(c3nc(CN4CCCC4)cs3)CC2)c(C)c1 the results were mHTT-CaM PPI inh inactive and Pf apPOL inh inactive.
`COc1ccccc1N=Cc1[nH]c2ccc(Br)c(Cl)c2c1O` gave mHTT-CaM PPI inh inactive and Pf apPOL inh inactive.
Screening COCCN1CCC(CNC(=O)Cc2cccs2)CC1 returned mHTT-CaM PPI inh inactive and Pf apPOL inh inactive.
Screening CC1=C(C(=O)Nc2ccc(C)c(Cl)c2)C(c2ccccc2Cl)NC(=O)N1 (centres undefined) returned mHTT-CaM PPI inh 90 and Pf apPOL inh inactive.
`Cc1cccc(NC(=O)CSc2cn(CCNC(=O)c3ccc(F)cc3)c3ccccc23)c1` gave mHTT-CaM PPI inh inactive and Pf apPOL inh inactive.
O=C1CC2(CCN(C(=O)Cc3cccs3)CC2)Oc2ccccc21 was read as mHTT-CaM PPI inh inactive and Pf apPOL inh inactive.
For CC(=O)N1CC(C(=O)N(C)Cc2ccccc2)CC(c2cccc(C)c2)C1 (centres undefined) the results were mHTT-CaM PPI inh inactive and Pf apPOL inh inactive.
Screening COc1cccc(/C=C2\CS/C(=C\c3cccc(OC)c3OC)C2=O)c1OC returned mHTT-CaM PPI inh 53 and Pf apPOL inh inactive.
O=C(CSc1nsc(SCC(=O)Nc2ccccn2)n1)Nc1ccccn1 was read as mHTT-CaM PPI inh inactive and Pf apPOL inh inactive.
For COc1ccc(CNc2cc(-c3ccccc3)ccc2OC)cc1O the results were mHTT-CaM PPI inh 76 and Pf apPOL inh inactive.
Cc1nnc(C)c2c(C)n(-c3ccc4ncccc4c3)c(C)c12 was read as mHTT-CaM PPI inh inactive and Pf apPOL inh inactive.
COc1ccc(CNc2nc(-c3ccccc3)nnc2C)cc1 was read as mHTT-CaM PPI inh 56 and Pf apPOL inh inactive.
Screening Cc1ccc(Cc2c(C)nc(C)nc2N2CCN(S(C)(=O)=O)CC2)cc1 returned mHTT-CaM PPI inh inactive and Pf apPOL inh inactive.
`Cc1sc2ncnc(N3CCCC(C)C3)c2c1C(=O)Nc1cccc(F)c1` (centres undefined) gave mHTT-CaM PPI inh inactive and Pf apPOL inh inactive.
FC(F)C(F)(F)C1=CC(c2ccccc2)=NCCN1 was read as mHTT-CaM PPI inh inactive and Pf apPOL inh inactive.
Screening Cc1ccc(Nc2ccc(NS(=O)(=O)c3ccc4c(c3)OCCO4)cc2)nn1 returned mHTT-CaM PPI inh inactive and Pf apPOL inh inactive.
For CC(=O)Nc1ccc(Oc2cc(NC(=O)C(F)(F)F)cc([N+](=O)[O-])c2)cc1 the results were mHTT-CaM PPI inh inactive and Pf apPOL inh inactive.
`Cc1ccc(C(=O)N2CCCC2c2ccccc2C)cc1` (centres undefined) gave mHTT-CaM PPI inh inactive and Pf apPOL inh inactive.
Screening CCn1c(=O)c2cc(C(=O)Nc3ccccc3)nn2c2ccccc21 returned mHTT-CaM PPI inh inactive and Pf apPOL inh inactive.
Cc1nc2c(C(=O)O)c[nH]n2c(=O)c1Cc1ccc(Cl)cc1 was read as mHTT-CaM PPI inh inactive and Pf apPOL inh inactive.
Cn1cc2c3c(cccc31)CN(C(=O)Cc1ccccc1Cl)CC2 was read as mHTT-CaM PPI inh 50.3 and Pf apPOL inh inactive.
O=C(Nc1ccc2c(c1)OCO2)N1CCCC1c1ccc(Cl)cc1 (centres undefined) was read as mHTT-CaM PPI inh inactive and Pf apPOL inh inactive.
O=C1CC(c2ccc(Cl)cc2)CC2=C1C(c1cccc([N+](=O)[O-])c1)Nc1ccccc1N2 (centres undefined) was read as mHTT-CaM PPI inh 62 and Pf apPOL inh inactive.
For O=C1CCN(CCc2ccccc2)CCN1[C@H](COc1ccccc1)c1ccccc1 the results were mHTT-CaM PPI inh 100 and Pf apPOL inh inactive.
Screening CC(=O)N(C1=C(NC2CCCCC2)C(=O)c2ccccc2C1=O)c1ccc(F)c(F)c1 returned mHTT-CaM PPI inh inactive and Pf apPOL inh inactive.
Screening CC(=O)N1CCN(c2nc3c(s2)CC(C(=O)Nc2ccccc2)CC3)CC1 (centres undefined) returned mHTT-CaM PPI inh inactive and Pf apPOL inh inactive.
Screening COc1ccc(-c2coc3cc4oc(=O)c(C)c(C)c4cc23)cc1 returned mHTT-CaM PPI inh inactive and Pf apPOL inh inactive.
Screening COc1ccccc1C(NC(=O)C1CCCCC1)c1cc([N+](=O)[O-])c2cccnc2c1O (centres undefined) returned mHTT-CaM PPI inh 54 and Pf apPOL inh inactive.
For O=C(NCCCc1ccccc1)C1(n2cccc2)CCCCC1 the results were mHTT-CaM PPI inh 51 and Pf apPOL inh inactive.
For NC1=C(Nc2ccccc2)C(=O)c2ccccc2C1=O the results were mHTT-CaM PPI inh 93 and Pf apPOL inh inactive.
For Cc1cccc(C2CC(c3ccc(Cl)cc3)Nc3nc(N)nn32)c1 (centres undefined) the results were mHTT-CaM PPI inh 56 and Pf apPOL inh inactive.
COc1cc(/C=C2/SC(=N)NC2=O)cc(I)c1OC was read as mHTT-CaM PPI inh inactive and Pf apPOL inh inactive.
CCOC(=O)N1CCC2(CC1)N=C(c1ccccc1)CC(c1cccc(OCC)c1O)N2 (centres undefined) was read as mHTT-CaM PPI inh inactive and Pf apPOL inh inactive.
For O=S(=O)(c1cccnc1)N1CCc2[nH]nc(-c3ccccc3)c2C1 the results were mHTT-CaM PPI inh inactive and Pf apPOL inh inactive.
Screening COc1cccc(NC(=O)N2CCc3c(nc4cc(-c5ccccc5Cl)[nH]n4c3=O)C2)c1 returned mHTT-CaM PPI inh 51 and Pf apPOL inh inactive.
CCN1c2cc(C)ccc2-n2cccc2C12CCN(C(=O)Nc1ccccc1Cl)CC2 was read as mHTT-CaM PPI inh inactive and Pf apPOL inh inactive.
Screening Cc1cc(OCC(=O)NCc2ccccc2)nc(N2CCC(C)CC2)n1 returned mHTT-CaM PPI inh inactive and Pf apPOL inh inactive.
`O=c1oc2cc(Br)c(O)c(Br)c2s1` gave mHTT-CaM PPI inh 100 and Pf apPOL inh inactive.
Screening Cc1cccc(-c2cc3n(n2)CCCN(C(=O)c2cccc(C#N)c2)C3)c1 returned mHTT-CaM PPI inh inactive and Pf apPOL inh inactive.
`CC(=O)c1ccc(S(=O)(=O)NCCC2CCN(C(=O)c3ccc(C)cc3)CC2)cc1` gave mHTT-CaM PPI inh 57 and Pf apPOL inh inactive.
For COc1cc(/C=C(\C#N)c2nc3ccc(C)cc3[nH]2)ccc1OCC#N the results were mHTT-CaM PPI inh 70 and Pf apPOL inh inactive.
Screening COCCNC(=O)c1nnc(N2CCCCC2)c2ccccc12 returned mHTT-CaM PPI inh inactive and Pf apPOL inh inactive.
`CC(C)n1cc2cc(C(=O)N3CCCC3)sc2c1` gave mHTT-CaM PPI inh inactive and Pf apPOL inh inactive.
Screening CC(C)(C)c1ccc(/C=C2\C(=O)Nc3ccc(Br)cc32)cc1 returned mHTT-CaM PPI inh 90 and Pf apPOL inh inactive.
For Cc1cc(-c2ccccc2)n[nH]1 the results were mHTT-CaM PPI inh inactive and Pf apPOL inh 82.8.
Screening O=C(CSC1CCCC1)NCCOc1ccc(-c2ccccn2)nn1 returned mHTT-CaM PPI inh 100.3 and Pf apPOL inh inactive.
Screening CCN1CCN(Cc2c(O)ccc3c2OC(=CC=Cc2ccccc2)C3=O)CC1 returned mHTT-CaM PPI inh inactive and Pf apPOL inh inactive.
Cc1cccc(CNC(=O)c2nn(C)c3c2CN(C(=O)c2ccccc2C)CC3)c1 was read as mHTT-CaM PPI inh inactive and Pf apPOL inh inactive.

Screening data deposited in PubChem BioAssay by University of Kansas High Throughput Screening Laboratory.
